Here are results for ten molecules from PubChem BioAssay (NCI).

This is part of a sample that, as a whole, favours compounds with a hit. Of some 79,000 tested, about 15% had one in any assay. Values without a mark were called inactive. Active and inactive are the calls of the source. Cut-off read from the data, not from the text of the source: active = growth inhibition above about 70%; inactive = the rest.

The nature of experiment [1]: NCI Yeast Anticancer Drug Screen. Data for the rad50 strain (AID 155).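 Note: 0% = growth of vehicle-only cultures of the same strain.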 The note with it: S. cerevisiae rad50 strain growth inhibition, hits give high values. The method, boiled down: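 Cells are treated with compound, grown, and their growth is then scored against vehicle-only cultures of the same repair-deficient yeast strain.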
Experiment [2] is described as follows: NCI Yeast Anticancer Drug Screen. Data for the mec2-1 strain (AID 157). As to conditions: S. cerevisiae mec2-1 strain, hits give high values. The method, boiled down:
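Using mec2-1 yeast: add compound, measure growth, express inhibition versus vehicle-treated cultures.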

The nature of experiment [3]: NCI Yeast Anticancer Drug Screen. Data for the sgs1 mgt1 strain (AID 161).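 Note: 0% = growth of cultures given vehicle only.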 The note with it: S. cerevisiae sgs1 mgt1 strain, hits give high values. The essentials: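 Compounds are added to genetically altered yeast, and growth is compared with cultures given vehicle alone to give percent inhibition.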
Experiment [4] is described as follows: NCI Yeast Anticancer Drug Screen. Data for the cln2 rad14 strain (AID 165).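 Note: 0% = growth equal to vehicle treated cultures.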 The note with it: S. cerevisiae cln2 rad14 strain, hits give high values. The method, boiled down:
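Yeast strain cln2 rad14, bearing defects in cell cycle control and DNA repair, serves as the test system; values reflect growth inhibition compared with vehicle.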

A short description of experiment [5]: NCI Yeast Anticancer Drug Screen. Data for the bub3 strain (AID 167). The note with it: S. cerevisiae bub3 mutant strain, hits give high values. The essentials:
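Part of a panel of yeast mutants defective in DNA damage repair or cell cycle regulation. Each strain is grown with compound, and inhibition is calculated relative to solvent-treated cultures.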

A short description of experiment [6]: NCI Yeast Anticancer Drug Screen. Data for the mlh1 rad18 strain (AID 175). As to conditions: S. cerevisiae mlh1 rad18 strain growth inhibition, hits give high values. The essentials:
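Steps: expose repair-defective yeast to compound; measure growth; express inhibition against vehicle-treated controls.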

Setting [7] is: at 5.0 µM (retest, dose inferred, filed as 0.5).
Setting [8] is: at 50.0 µM (retest, dose inferred, filed as 5.0).

In the case of `CN1CCC(/C=C/c2cccc3ccccc23)CN1` (stereo not given) (tested in a mixture with another compound), the growth inhibition in experiment [1] (setting [7]) is 1%; in experiment [1] (setting [8]), 93% (active); in experiment [1] (at 50.0 µM), 71.5% (active); in experiment [2] (setting [7]), 18%; in experiment [2] (setting [8]), 71% (active); in experiment [2] (at 50.0 µM), 71.3% (active). Moreover, the growth inhibition in experiment [3] (setting [7]) is -1%; in experiment [3] (setting [8]), 91% (active); in experiment [3] (at 50.0 µM), 79.3% (active); in experiment [4] (setting [7]), 3%; in experiment [4] (setting [8]), 27%; in experiment [4] (at 50.0 µM) it was 23.2%. The growth inhibition in experiment [5] (setting [7]) is -4%; in experiment [5] (setting [8]), 52%; in experiment [5] (at 50.0 µM), 35.9%; in experiment [6] (setting [7]), -1%; in experiment [6] (setting [8]) it was 95% (active); in experiment [6] (at 50.0 µM), 81.3% (active).
On to `CCSC1(SCC)C(=O)OC2=C(CCCC2)C1N1CCOCC1` (stereo not given), for which the growth inhibition in experiment [1] (setting [7]) was 1%; in experiment [1] (setting [8]), 21%; in experiment [1] (at 50.0 µM), 34.1%; in experiment [2] (setting [7]) it was 2%; in experiment [2] (setting [8]), 12%; in experiment [2] (at 50.0 µM), 14.2%. The growth inhibition in experiment [3] (setting [7]) was 0%; in experiment [3] (setting [8]) it was 18%; in experiment [3] (at 50.0 µM) it was 0.35%; in experiment [4] (setting [7]) it was -2%; in experiment [4] (setting [8]), 31%; in experiment [4] (at 50.0 µM) it was 34.9%. The growth inhibition in experiment [5] (setting [7]) is -4%; in experiment [5] (setting [8]) it was 11%; in experiment [5] (at 50.0 µM) it was 13.3%; in experiment [6] (setting [7]), -1%; in experiment [6] (setting [8]), 24%; in experiment [6] (at 50.0 µM), 15.6%.
For `CCCCCC(C)[P+](c1ccccc1)(c1ccccc1)c1ccccc1` (stereo not given), the growth inhibition in experiment [1] (setting [7]) was 54%; in experiment [1] (setting [8]) it was 98% (active); in experiment [1] (at 50.0 µM), 90.8% (active); in experiment [2] (setting [7]), 48%; in experiment [2] (setting [8]), 99% (active); in experiment [2] (at 50.0 µM), 90.9% (active). Further, the growth inhibition was 71% (active) in experiment [3] (setting [7]); 99% (active) in experiment [3] (setting [8]); 90% (active) in experiment [3] (at 50.0 µM); 61% in experiment [4] (setting [7]); 98% (active) in experiment [4] (setting [8]); 90.1% (active) in experiment [4] (at 50.0 µM). Moreover, the growth inhibition in experiment [5] (setting [7]) is 69%; in experiment [5] (setting [8]), 99% (active); in experiment [5] (at 50.0 µM), 91% (active); in experiment [6] (setting [7]) it was 45%; in experiment [6] (setting [8]), 98% (active); in experiment [6] (at 50.0 µM), 88.5% (active).
For the molecule `Cc1cc(Cl)c2c(c1)C(=O)/C(=C/c1ccc(Cl)cc1)O2`, the growth inhibition in experiment [1] (setting [7]) was 5%; in experiment [1] (setting [8]), 99% (active); in experiment [1] (at 50.0 µM), 88.3% (active); in experiment [2] (setting [7]) it was 18%; in experiment [2] (setting [8]), 99% (active); in experiment [2] (at 50.0 µM) it was 90% (active). Further, the growth inhibition in experiment [3] (setting [7]) was -17%; in experiment [3] (setting [8]), 99% (active); in experiment [3] (at 50.0 µM) it was 84.1% (active); in experiment [4] (setting [7]), 26%; in experiment [4] (setting [8]), 99% (active); in experiment [4] (at 50.0 µM), 89.2% (active). Moreover, the growth inhibition in experiment [5] (setting [7]) is -22%; in experiment [5] (setting [8]), 98% (active); in experiment [5] (at 50.0 µM), 88.7% (active); in experiment [6] (setting [7]), 13%; in experiment [6] (setting [8]), 99% (active); in experiment [6] (at 50.0 µM) it was 85.3% (active).
Turning to `O=C(Cl)C(c1ccccc1)(c1ccccc1)c1ccccc1`, the growth inhibition was -3% in experiment [1] (setting [7]); 98% (active) in experiment [1] (setting [8]); 98.2% (active) in experiment [1] (at 50.0 µM); 14% in experiment [2] (setting [7]); 97% (active) in experiment [2] (setting [8]); 95.1% (active) in experiment [2] (at 50.0 µM). The growth inhibition in experiment [3] (setting [7]) was -10%; in experiment [3] (setting [8]), 98% (active); in experiment [3] (at 50.0 µM), 97.8% (active); in experiment [4] (setting [7]) it was 18%; in experiment [4] (setting [8]), 98% (active); in experiment [4] (at 50.0 µM), 92% (active). Further, the growth inhibition in experiment [5] (setting [7]) is 10%; in experiment [5] (setting [8]), 98% (active); in experiment [5] (at 50.0 µM), 94.7% (active); in experiment [6] (setting [7]) it was -8%; in experiment [6] (setting [8]), 99% (active); in experiment [6] (at 50.0 µM), 96.3% (active).
Consider `O=C1OC2(CCCC2)OC1c1ccccc1` (stereo not given), for which the growth inhibition in experiment [1] (setting [7]) was 2%; in experiment [1] (setting [8]), -7%; in experiment [1] (at 50.0 µM) it was 14.9%; in experiment [2] (setting [7]) it was -1%; in experiment [2] (setting [8]), 2%; in experiment [2] (at 50.0 µM) it was -17.6%. In addition, the growth inhibition in experiment [3] (setting [7]) was -2%; in experiment [3] (setting [8]), -7%; in experiment [3] (at 50.0 µM), -9.7%; in experiment [4] (setting [7]) it was -4%; in experiment [4] (setting [8]), 0%; in experiment [4] (at 50.0 µM), 72.2% (active). Further, the growth inhibition in experiment [5] (setting [7]) was -5%; in experiment [5] (setting [8]), -4%; in experiment [5] (at 50.0 µM), 13.2%; in experiment [6] (setting [7]), -5%; in experiment [6] (setting [8]) it was -9%; in experiment [6] (at 50.0 µM), -6.4%.
For `Cc1cccc2nc3nc(Cl)c(Cl)nc3n12`, the growth inhibition in experiment [1] (setting [7]) was 4%; in experiment [1] (setting [8]), 76% (active); in experiment [1] (at 50.0 µM) it was 75.7% (active); in experiment [2] (setting [7]), 17%; in experiment [2] (setting [8]), 82% (active); in experiment [2] (at 50.0 µM) it was 50.1%. Also, the growth inhibition is 13% in experiment [3] (setting [7]); 91% (active) in experiment [3] (setting [8]); 64.5% in experiment [3] (at 50.0 µM); 7% in experiment [4] (setting [7]); 54% in experiment [4] (setting [8]); 51.5% in experiment [4] (at 50.0 µM). Further, the growth inhibition in experiment [5] (setting [7]) was 8%; in experiment [5] (setting [8]) it was 36%; in experiment [5] (at 50.0 µM), 51.4%; in experiment [6] (setting [7]), 26%; in experiment [6] (setting [8]), 95% (active); in experiment [6] (at 50.0 µM), 90.8% (active).
`CCOC(=O)C(=O)NNc1ccccc1`: the growth inhibition in experiment [1] (setting [7]) is 22%; in experiment [1] (setting [8]) it was 89% (active); in experiment [1] (at 50.0 µM), 97.8% (active); in experiment [2] (setting [7]) it was 3%; in experiment [2] (setting [8]) it was 82% (active); in experiment [2] (at 50.0 µM) it was 94.8% (active). For the same molecule, the growth inhibition in experiment [3] (setting [7]) was 13%; in experiment [3] (setting [8]) it was 61%; in experiment [3] (at 50.0 µM), 98.7% (active); in experiment [4] (setting [7]) it was -1%; in experiment [4] (setting [8]), 57%; in experiment [4] (at 50.0 µM), 92.7% (active). Besides, the growth inhibition in experiment [5] (setting [7]) was 17%; in experiment [5] (setting [8]), 96% (active); in experiment [5] (at 50.0 µM), 97.5% (active); in experiment [6] (setting [7]), 31%; in experiment [6] (setting [8]), 95% (active); in experiment [6] (at 50.0 µM) it was 98.9% (active).
For the molecule `CCOC(=O)C1(C#N)C(c2ccccc2)CC(O)(c2ccc([N+](=O)[O-])cc2)C(C(=O)c2ccc([N+](=O)[O-])cc2)C1c1ccccc1` (stereo not given), the growth inhibition in experiment [1] (setting [7]) is -10%; in experiment [1] (setting [8]) it was -25%; in experiment [1] (at 50.0 µM) it was 15.6%; in experiment [2] (setting [7]), 5%; in experiment [2] (setting [8]) it was -12%; in experiment [2] (at 50.0 µM), 14.3%. The growth inhibition in experiment [3] (setting [7]) is -8%; in experiment [3] (setting [8]) it was 0%; in experiment [3] (at 50.0 µM) it was -6.4%; in experiment [4] (setting [7]), -18%; in experiment [4] (setting [8]) it was -17%; in experiment [4] (at 50.0 µM), 31.4%. Besides, the growth inhibition was -13% in experiment [5] (setting [7]); 2% in experiment [5] (setting [8]); 6% in experiment [5] (at 50.0 µM); 1% in experiment [6] (setting [7]); -3% in experiment [6] (setting [8]); 21.2% in experiment [6] (at 50.0 µM).
As to `COC(=O)c1ccc(NCC2=C(Br)C(=O)C=CC2=O)cc1Cl`, the growth inhibition in experiment [1] (setting [7]) was 43%; in experiment [1] (setting [8]), 98% (active); in experiment [1] (at 50.0 µM), 89.4% (active); in experiment [2] (setting [7]), 35%; in experiment [2] (setting [8]), 98% (active); in experiment [2] (at 50.0 µM), 77.6% (active). For the same molecule, the growth inhibition in experiment [3] (setting [7]) is 35%; in experiment [3] (setting [8]), 98% (active); in experiment [3] (at 50.0 µM) it was 92.3% (active); in experiment [4] (setting [7]), 43%; in experiment [4] (setting [8]) it was 98% (active); in experiment [4] (at 50.0 µM), 88.8% (active). Also, the growth inhibition in experiment [5] (setting [7]) was 44%; in experiment [5] (setting [8]), 98% (active); in experiment [5] (at 50.0 µM), 90.8% (active); in experiment [6] (setting [7]), 37%; in experiment [6] (setting [8]) it was 97% (active); in experiment [6] (at 50.0 µM), 89.7% (active).
